We go through two sequences from paper PMC7862700, “An all-to-all approach to the identification of sequence-specific readers for epigenetic DNA modifications on cytosine”.

Common to all, as to assay: DAPPL (digital affinity profiling via proximity ligation, sequencing); 10 mM Tris-HCl pH 7.5, 50 mM NaCl, 1 mM DTT, 4% glycerol, room temperature, 30 min; GST-TFs on glutathione beads, 16-mer random dsDNA library, 0.1% formaldehyde crosslink after washing; high values mean tight binding
Conditions in all cases: protein: recombinant; tags: N-terminal GST; dsDNA, one strand shown

One assay deals with T1, FLI1 (Homo sapiens, UniProt Q01543 1-452).
T1 sequence: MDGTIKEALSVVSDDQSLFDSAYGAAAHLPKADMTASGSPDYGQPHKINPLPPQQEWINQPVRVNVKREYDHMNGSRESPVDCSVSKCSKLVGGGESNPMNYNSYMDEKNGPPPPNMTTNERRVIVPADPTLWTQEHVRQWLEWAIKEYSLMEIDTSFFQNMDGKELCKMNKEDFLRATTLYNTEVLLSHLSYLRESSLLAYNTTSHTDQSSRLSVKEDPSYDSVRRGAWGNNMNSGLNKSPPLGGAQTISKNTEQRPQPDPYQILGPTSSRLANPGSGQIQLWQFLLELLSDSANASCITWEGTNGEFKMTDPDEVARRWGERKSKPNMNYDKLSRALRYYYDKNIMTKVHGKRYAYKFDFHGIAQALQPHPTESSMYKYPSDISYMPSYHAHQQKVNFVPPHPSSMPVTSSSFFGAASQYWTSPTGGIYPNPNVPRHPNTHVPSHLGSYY
A digest of the protocol: (§1)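 Each value of binding signal is a hexamer's read frequency for a factor divided by the same hexamer's frequency in the tag-only sample. Barcoded, bead-captured GST fusions of human transcription factors made in yeast were pooled with that sample and incubated with 200 nmole of a random double-stranded 16-mer DNA library in Tris/NaCl/DTT/glycerol buffer at room temperature for 30 min. Washing, 0.1% formaldehyde crosslinking, proximity ligation, PCR and Illumina NextSeq500 sequencing followed.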

For a further assay, the target named is T2, ELK1 (Homo sapiens, UniProt P19419 1-428).
T2 sequence: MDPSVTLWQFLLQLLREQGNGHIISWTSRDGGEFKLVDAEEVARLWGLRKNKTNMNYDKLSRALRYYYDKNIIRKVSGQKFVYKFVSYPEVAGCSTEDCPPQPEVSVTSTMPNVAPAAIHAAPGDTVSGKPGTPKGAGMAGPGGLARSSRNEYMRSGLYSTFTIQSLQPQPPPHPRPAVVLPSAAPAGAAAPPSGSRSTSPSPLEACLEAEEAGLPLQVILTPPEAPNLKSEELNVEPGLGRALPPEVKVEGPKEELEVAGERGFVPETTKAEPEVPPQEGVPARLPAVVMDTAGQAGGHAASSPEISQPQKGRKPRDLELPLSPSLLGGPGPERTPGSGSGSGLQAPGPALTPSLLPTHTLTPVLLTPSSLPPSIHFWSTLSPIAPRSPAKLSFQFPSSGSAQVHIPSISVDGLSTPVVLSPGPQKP
A digest of the protocol: as §1

The target in a further assay is T3, GABPA (Homo sapiens, UniProt Q06546 1-454).
T3 sequence: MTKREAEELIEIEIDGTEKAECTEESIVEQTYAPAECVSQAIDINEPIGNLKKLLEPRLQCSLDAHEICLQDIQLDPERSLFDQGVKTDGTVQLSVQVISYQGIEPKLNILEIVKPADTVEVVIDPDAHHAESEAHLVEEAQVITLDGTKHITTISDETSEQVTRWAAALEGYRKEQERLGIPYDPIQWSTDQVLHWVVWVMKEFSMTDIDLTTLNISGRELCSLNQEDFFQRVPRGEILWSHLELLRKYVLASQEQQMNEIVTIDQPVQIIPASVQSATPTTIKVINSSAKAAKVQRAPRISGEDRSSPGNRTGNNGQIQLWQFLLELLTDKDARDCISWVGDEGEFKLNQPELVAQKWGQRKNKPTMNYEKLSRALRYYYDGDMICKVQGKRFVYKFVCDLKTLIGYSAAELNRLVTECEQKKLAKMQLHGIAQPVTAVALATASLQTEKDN
A digest of the protocol: as §1

Another assay addresses T4, ERG (Homo sapiens, UniProt P11308 1-479).
T4 sequence: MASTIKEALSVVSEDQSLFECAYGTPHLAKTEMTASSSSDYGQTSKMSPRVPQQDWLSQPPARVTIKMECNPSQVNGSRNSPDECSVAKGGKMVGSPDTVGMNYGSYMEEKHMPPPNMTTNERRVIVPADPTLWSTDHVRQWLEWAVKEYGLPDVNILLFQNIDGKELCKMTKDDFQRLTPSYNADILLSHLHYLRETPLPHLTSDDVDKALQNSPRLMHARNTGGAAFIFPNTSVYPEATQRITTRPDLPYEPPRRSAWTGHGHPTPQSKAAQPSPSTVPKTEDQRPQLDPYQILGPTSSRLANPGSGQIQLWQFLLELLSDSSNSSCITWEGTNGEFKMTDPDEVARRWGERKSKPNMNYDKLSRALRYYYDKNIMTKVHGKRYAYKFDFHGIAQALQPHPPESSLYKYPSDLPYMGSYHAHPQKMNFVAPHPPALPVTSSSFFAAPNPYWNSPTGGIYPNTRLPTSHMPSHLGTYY
An outline of the steps: as §1

Another assay concerns the target ELF1 (Homo sapiens, UniProt P32519 1-619). A digest of the protocol:
as §1

The target in a further assay is T5, EHF (Homo sapiens, UniProt Q9NZC4 1-300).
T5 sequence: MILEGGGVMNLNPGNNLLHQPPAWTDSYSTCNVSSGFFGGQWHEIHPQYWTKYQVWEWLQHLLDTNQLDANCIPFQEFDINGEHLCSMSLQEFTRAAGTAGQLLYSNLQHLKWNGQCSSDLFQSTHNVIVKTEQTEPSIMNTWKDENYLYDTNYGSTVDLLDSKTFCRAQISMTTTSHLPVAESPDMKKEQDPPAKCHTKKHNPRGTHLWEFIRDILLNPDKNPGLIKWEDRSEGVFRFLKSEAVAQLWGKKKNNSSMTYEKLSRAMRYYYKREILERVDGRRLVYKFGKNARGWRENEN
An outline of the steps: as §1

The target of a further assay is SPI1 (Homo sapiens, UniProt P17947 1-270). A digest of the protocol:
as §1

The target of another assay is SPIB (Homo sapiens, UniProt Q01892 1-262). An outline of the steps: as §1
A further assay has as its target T6, ELK3 (Homo sapiens, UniProt P41970 1-407).
T6 sequence: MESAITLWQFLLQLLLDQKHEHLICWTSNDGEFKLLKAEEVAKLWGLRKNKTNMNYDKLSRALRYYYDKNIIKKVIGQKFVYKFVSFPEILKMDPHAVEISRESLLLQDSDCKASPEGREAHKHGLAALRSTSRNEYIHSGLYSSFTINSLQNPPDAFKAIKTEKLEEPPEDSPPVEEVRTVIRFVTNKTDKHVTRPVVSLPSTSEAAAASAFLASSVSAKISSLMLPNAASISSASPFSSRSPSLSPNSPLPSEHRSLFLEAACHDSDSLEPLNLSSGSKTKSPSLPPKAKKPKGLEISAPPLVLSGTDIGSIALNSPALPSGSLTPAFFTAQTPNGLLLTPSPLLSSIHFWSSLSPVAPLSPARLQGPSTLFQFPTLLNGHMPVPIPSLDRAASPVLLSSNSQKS
An outline of the steps: as §1

In another assay the target is T7, FEV (Homo sapiens, UniProt Q99581 1-238).
T7 sequence: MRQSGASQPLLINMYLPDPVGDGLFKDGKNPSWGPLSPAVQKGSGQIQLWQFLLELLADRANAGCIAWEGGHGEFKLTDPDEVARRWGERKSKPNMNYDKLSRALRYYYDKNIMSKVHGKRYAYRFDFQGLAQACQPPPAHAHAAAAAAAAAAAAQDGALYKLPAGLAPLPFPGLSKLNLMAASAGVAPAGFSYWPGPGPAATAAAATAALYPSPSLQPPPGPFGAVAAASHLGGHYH
A digest of the protocol:
as §1

For another assay, the target named is ETV5 (Homo sapiens, UniProt P41161 1-510). A digest of the protocol:
as §1

The next assay has as its target T8, SPIC (Homo sapiens, UniProt Q8N5J4 1-248).
T8 sequence: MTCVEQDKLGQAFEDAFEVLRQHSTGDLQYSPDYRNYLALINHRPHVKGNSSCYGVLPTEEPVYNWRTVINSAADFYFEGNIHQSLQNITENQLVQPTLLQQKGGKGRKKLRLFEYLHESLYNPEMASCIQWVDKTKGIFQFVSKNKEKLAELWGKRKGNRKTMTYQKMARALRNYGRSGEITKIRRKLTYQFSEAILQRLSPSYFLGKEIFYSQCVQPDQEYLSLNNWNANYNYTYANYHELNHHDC
An outline of the steps:
as §1

Another assay addresses ELF4 (Homo sapiens, UniProt Q99607 1-663). An outline of the steps:
as §1

For another assay, the target named is T9, ELK4 (Homo sapiens, UniProt P28324-2 1-405).
T9 sequence: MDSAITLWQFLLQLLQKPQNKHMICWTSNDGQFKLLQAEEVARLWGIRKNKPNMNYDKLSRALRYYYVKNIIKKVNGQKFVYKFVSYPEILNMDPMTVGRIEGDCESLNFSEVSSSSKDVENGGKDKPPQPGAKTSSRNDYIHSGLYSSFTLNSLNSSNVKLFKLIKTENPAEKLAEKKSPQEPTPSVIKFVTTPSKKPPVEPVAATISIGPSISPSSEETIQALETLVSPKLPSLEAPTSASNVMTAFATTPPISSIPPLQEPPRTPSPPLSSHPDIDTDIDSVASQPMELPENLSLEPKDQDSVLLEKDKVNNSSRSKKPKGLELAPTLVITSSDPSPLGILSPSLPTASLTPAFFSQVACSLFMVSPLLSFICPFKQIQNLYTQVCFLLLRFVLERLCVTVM
A digest of the protocol: as §1

The next assay addresses T10, ETV2 (Homo sapiens, UniProt O00321 1-342).
T10 sequence: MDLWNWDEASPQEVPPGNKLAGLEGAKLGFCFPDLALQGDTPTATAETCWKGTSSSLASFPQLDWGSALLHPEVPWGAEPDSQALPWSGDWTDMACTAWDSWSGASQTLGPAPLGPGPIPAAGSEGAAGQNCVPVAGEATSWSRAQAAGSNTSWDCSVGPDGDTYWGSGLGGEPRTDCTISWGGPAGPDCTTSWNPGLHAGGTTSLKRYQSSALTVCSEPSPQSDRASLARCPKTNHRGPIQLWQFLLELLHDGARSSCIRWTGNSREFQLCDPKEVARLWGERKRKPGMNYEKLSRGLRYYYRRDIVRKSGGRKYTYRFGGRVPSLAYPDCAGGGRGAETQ
An outline of the steps: as §1

A further assay deals with T11, ELF3 (Homo sapiens, UniProt P78545 1-371).
T11 sequence: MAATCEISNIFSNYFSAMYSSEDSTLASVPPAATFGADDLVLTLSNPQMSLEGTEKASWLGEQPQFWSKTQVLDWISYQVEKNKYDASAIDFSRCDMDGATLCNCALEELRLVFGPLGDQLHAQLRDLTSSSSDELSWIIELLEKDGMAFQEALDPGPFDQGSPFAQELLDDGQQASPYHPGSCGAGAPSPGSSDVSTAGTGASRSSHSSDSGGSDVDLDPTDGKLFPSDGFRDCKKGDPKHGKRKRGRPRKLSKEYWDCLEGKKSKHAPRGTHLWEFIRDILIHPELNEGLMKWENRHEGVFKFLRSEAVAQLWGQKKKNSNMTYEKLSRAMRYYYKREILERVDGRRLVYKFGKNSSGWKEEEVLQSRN
An outline of the steps:
as §1

Another assay addresses ETV1 (Homo sapiens, UniProt P50549 1-477). A digest of the protocol:
as §1

ELF1, sequence (P32519 whole entry): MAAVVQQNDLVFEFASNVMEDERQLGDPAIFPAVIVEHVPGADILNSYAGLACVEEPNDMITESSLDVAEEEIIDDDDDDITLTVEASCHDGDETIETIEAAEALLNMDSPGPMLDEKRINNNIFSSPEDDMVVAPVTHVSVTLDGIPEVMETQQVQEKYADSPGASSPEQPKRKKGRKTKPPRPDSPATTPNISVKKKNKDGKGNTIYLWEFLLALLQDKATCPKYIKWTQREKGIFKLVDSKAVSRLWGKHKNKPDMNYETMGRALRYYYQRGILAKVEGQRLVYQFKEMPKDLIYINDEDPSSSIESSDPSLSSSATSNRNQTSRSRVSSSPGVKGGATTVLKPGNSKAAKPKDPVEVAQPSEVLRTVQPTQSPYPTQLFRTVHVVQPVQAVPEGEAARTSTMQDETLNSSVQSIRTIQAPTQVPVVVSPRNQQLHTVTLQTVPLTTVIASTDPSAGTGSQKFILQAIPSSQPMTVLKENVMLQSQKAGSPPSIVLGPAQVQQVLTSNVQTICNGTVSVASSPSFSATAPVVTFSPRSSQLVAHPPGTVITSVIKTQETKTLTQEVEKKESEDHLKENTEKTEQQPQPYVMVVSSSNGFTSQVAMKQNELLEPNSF
SPIB, sequence (Q01892 whole entry): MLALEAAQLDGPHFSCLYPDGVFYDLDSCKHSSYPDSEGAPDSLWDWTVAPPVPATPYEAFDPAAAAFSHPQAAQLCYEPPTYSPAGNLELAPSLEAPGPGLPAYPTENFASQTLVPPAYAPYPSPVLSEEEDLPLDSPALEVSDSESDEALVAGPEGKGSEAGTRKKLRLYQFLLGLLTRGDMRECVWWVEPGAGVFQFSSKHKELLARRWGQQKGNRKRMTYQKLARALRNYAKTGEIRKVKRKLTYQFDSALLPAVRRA
ETV1, sequence (P50549 whole entry): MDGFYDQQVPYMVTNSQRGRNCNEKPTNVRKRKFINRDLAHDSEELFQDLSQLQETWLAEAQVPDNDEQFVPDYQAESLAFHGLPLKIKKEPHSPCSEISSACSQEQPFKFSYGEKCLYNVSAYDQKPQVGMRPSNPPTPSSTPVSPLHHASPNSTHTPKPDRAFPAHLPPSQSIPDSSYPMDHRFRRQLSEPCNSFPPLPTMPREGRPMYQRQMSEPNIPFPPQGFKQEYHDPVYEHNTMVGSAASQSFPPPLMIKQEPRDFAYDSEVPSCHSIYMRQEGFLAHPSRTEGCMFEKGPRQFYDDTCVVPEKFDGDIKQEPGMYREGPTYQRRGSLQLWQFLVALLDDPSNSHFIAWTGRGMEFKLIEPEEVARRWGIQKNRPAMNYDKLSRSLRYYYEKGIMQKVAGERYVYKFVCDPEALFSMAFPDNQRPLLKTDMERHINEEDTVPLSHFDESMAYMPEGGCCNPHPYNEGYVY
ETV5, sequence (P41161 whole entry): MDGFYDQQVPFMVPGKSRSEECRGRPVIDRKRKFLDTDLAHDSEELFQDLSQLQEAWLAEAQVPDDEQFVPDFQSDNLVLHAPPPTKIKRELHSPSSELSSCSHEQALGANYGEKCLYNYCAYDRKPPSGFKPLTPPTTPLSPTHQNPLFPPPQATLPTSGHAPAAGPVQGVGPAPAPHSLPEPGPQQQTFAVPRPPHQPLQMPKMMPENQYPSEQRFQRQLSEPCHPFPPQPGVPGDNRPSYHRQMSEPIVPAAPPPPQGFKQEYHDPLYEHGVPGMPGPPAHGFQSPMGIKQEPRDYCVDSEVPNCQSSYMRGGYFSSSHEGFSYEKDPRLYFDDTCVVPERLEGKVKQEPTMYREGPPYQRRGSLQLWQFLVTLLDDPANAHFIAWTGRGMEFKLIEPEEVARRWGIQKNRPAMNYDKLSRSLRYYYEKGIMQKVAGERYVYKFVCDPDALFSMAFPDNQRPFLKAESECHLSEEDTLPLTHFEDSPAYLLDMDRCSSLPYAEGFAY
ELF4, sequence (Q99607 whole entry): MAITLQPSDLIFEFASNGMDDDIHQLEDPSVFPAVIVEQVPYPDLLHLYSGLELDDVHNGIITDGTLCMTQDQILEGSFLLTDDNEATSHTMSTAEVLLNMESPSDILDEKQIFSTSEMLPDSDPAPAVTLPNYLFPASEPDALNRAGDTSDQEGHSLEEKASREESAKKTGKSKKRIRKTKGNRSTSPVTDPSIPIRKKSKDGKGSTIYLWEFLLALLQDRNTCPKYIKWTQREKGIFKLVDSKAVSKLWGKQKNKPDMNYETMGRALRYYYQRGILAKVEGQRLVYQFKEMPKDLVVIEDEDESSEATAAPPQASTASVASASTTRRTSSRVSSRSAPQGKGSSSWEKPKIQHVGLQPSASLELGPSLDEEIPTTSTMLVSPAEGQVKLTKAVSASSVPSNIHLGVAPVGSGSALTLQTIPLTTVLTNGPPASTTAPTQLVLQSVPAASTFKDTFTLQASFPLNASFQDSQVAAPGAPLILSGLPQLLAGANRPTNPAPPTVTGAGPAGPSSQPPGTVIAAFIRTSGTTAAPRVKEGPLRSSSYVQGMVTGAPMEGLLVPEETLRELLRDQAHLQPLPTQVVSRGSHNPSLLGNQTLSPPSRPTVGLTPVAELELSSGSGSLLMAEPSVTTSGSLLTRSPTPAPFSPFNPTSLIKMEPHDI

Regarding CCGGAC, the binding signal with FLI1 was 1.47 fold enrichment (6-mer frequency, TF over GST control); with ELK1 it was 1.48 fold enrichment (6-mer frequency, TF over GST control); in the assay with GABPA, 1.41 fold enrichment (6-mer frequency, TF over GST control); in the assay with ERG, 1.74 fold enrichment (6-mer frequency, TF over GST control); with ELF1 it was 1.44 fold enrichment (6-mer frequency, TF over GST control); with EHF, 1.56 fold enrichment (6-mer frequency, TF over GST control). Further, the binding signal with SPI1 is 1.41 fold enrichment (6-mer frequency, TF over GST control); with SPIB it was 1.57 fold enrichment (6-mer frequency, TF over GST control); in the assay with ELK3, 1.38 fold enrichment (6-mer frequency, TF over GST control); with FEV, 2.05 fold enrichment (6-mer frequency, TF over GST control); in the assay with ETV5, 1.57 fold enrichment (6-mer frequency, TF over GST control); with SPIC it was 1.22 fold enrichment (6-mer frequency, TF over GST control). Moreover, the binding signal with ELF4 is 1.44 fold enrichment (6-mer frequency, TF over GST control); with ELK4 it was 1.15 fold enrichment (6-mer frequency, TF over GST control); with ETV2, 1.39 fold enrichment (6-mer frequency, TF over GST control); with ELF3, 1.45 fold enrichment (6-mer frequency, TF over GST control); with ETV1, 1.53 fold enrichment (6-mer frequency, TF over GST control).
As to CATTCA, the binding signal is 1.17 fold enrichment (6-mer frequency, TF over GST control) with FLI1; 1.14 fold enrichment (6-mer frequency, TF over GST control) in the assay with ELK1; 1.1 fold enrichment (6-mer frequency, TF over GST control) with GABPA; 1.17 fold enrichment (6-mer frequency, TF over GST control) with ERG; 1.13 fold enrichment (6-mer frequency, TF over GST control) with ELF1; 1.05 fold enrichment (6-mer frequency, TF over GST control) with EHF. Also, the binding signal in the assay with SPI1 was 1.07 fold enrichment (6-mer frequency, TF over GST control); with SPIB, 1.12 fold enrichment (6-mer frequency, TF over GST control); with ELK3, 1.16 fold enrichment (6-mer frequency, TF over GST control); with FEV it was 1.01 fold enrichment (6-mer frequency, TF over GST control); with ETV5, 1.12 fold enrichment (6-mer frequency, TF over GST control); with SPIC it was 1.01 fold enrichment (6-mer frequency, TF over GST control). For the same sequence, the binding signal in the assay with ELF4 is 1.11 fold enrichment (6-mer frequency, TF over GST control); with ELK4, 1.09 fold enrichment (6-mer frequency, TF over GST control); in the assay with ETV2, 1.03 fold enrichment (6-mer frequency, TF over GST control); with ELF3 it was 1.06 fold enrichment (6-mer frequency, TF over GST control); with ETV1, 1.15 fold enrichment (6-mer frequency, TF over GST control).
